According to PubChem BioAssay (NCATS):
Inconclusive results are not listed. Entries that show only a call come without a potency. Activity calls are given as the source filed them. Calls come from the whole dose curve; as a rule, active = well fitted inhibition curve with a large enough effect; inconclusive = small, poorly fitted or top-dose-only effect; inactive = flat fitted curve, though single readings scatter.

Tested on: CP203
Test: qHTS profiling for inhibitors of Plasmodium falciparum proliferation (AID 504749); note: nearly all actives have a fitted effect of over 60% in size
Details: P. falciparum in erythrocytes, SYBR Green DNA, 72 h; series mostly up to 28.7 µM
Source text: NIH National Institute of Allergy and Infectious Diseases [NIAID] NIH Chemical Genomics Center [NCGC] MLPCN Grant: None Assay Provider: Xinzhuan Su, NIAID NCGC Assay Overview: Plasmodium falciparum is a virulent malarial parasite that kills 1-2 million people worldwide each year. Transmitted by mosquitoes, the sporozoite form of the parasite enters the blood stream to infect hepatocytes, where they become merozoites that infect red blood cells (erythrocytes). Within erythrocytes, merozoites begin a […] cycle of growth and division, after which the parasite is released to infect new red blood cells. Gametocytes, which form within erythrocytes as well, circulate in the bloodstream and are ingested by the mosquito, thereby completing the life cycle. To profile malarial isolates for differential chemical responses and to identify inhibitors of malarial growth, an assay that measures P. falciparum growth and replication within erythrocytes was employed. This assay uses a DNA binding fluorescent dye (SYBR Green) to detect parasite DNA following cell lysis. Because mature erythrocytes lack DNA, only Plasmodium-derived DNA is detected.
NCGC Assay Protocol Summary: The SYBR Green viability assay was adapted from a method described previously (Plouffe et al., 2008). For screening 3 ul culture medium was dispensed into 1536 well black clear bottom plates (Aurora Biotechnologies) using a Multidrop Combi (Thermo Fisher Scientific Inc.), 23 nL compounds in DMSO were added by a pin tool (Kalypsys), and 5 ul of erythrocytes infected with P. falciparum (0.3% parasitemia, 2.5% hematocrit final concentration) were added. The plates were incubated at 37 C in a humidified incubator in 5% CO2 for 72 h, and 2 ul lysis buffer (20 mM Tris HCl, 10 mM EDTA, 0.16% saponin, 1.6% triton X, 10X SYBR Green I supplied as 10,000X […] by Invitrogen) was added to each well. The plates were mixed for 25 sec with gentle shaking and incubated overnight at room temperature in the dark. The following morning, fluorescence intensity at 485(14) nm excitation and 535(25) nm emission wavelengths was measured on an EnVision (Perkin Elmer) plate reader. Plate reads were normalized relative to the control inhibitor (0.29 uM artemisinin) and vehicle (DMSO) wells present on each plate and then corrected by an algorithm using vehicle-only control plates at the beginning and end of the compound plate stack.
Potency is the fitted concentration of half-maximal effect.

With Cc1cc(-c2ccccc2)nnc1NCCN1CCOCC1 as the compound, how does the Potency read?
The Potency was “inactive”.

How did the Potency turn out when CN1CCN(c2c(F)cc3c(=O)c(C(=O)O)cn4c3c2SCC4)CC1 was run?
Its Potency is “inactive”.

How did the Potency turn out when CC(=O)Nc1ccc(CC(=O)O)cc1 was run?
Its Potency is “inactive”.

Which Potency does the source give for COc1ccc(C(Cl)=C(c2ccc(OC)cc2)c2ccc(OC)cc2)cc1 here?
Its Potency is “inactive”.

With CCCCCCCCOc1ccc(C(=O)c2ccccc2)c(O)c1 as the compound, how does the Potency read?
The Potency was “inactive”.

Which Potency does the source give for Cc1ccccc1OCC(O)CO (stereo not given) here?
The Potency was “inactive”.

How did the Potency turn out when Cc1cc(CC(=O)O)c(C)n1-c1ccc(Cl)cc1 was run?
Its Potency is “inactive”.

CCOC(=O)C(C#N)=C(c1ccccc1)c1ccccc1 was tested. Which Potency did it give?
Its Potency is “inactive”.

C[N+]1(CC2COC(c3ccccc3)(C3CCCCC3)O2)CCCCC1 (stereo not given) was tested. Which Potency did it give?
Its Potency is 4.78 µM (active).

C/C=C/c1ccc(O)c(OC)c1 was tested. Which Potency did it give?
Its Potency is “inactive”.

Which Potency does the source give for O=C1C(CCS(=O)c2ccccc2)C(=O)N(c2ccccc2)N1c1ccccc1 (stereo not given) here?
The Potency was “inactive”.

Which Potency does the source give for C#C[C@]1(O)CC[C@H]2[C@@H]3CCC4=CC(=O)CC[C@@H]4[C@H]3CC[C@@]21CC here?
The Potency was “inactive”.

For Oc1ccccc1C=NCc1ccccc1, which Potency is on record?
The Potency was “inactive”.

With CC(=O)OCC(=O)[C@H]1CC[C@H]2[C@@H]3CCC4=CC(=O)CC[C@]4(C)[C@H]3CC[C@]12C as the compound, how does the Potency read?
Its Potency is “inactive”.

CCC(CC)(CC(=O)Nc1cccc(/C=C/c2nc(C3CCC3)cs2)c1)C(=O)O was tested. Which Potency did it give?
Its Potency is “inactive”.

With O=C(O)Cc1csc(-c2ccc(Cl)cc2)n1 as the compound, how does the Potency read?
The Potency was “inactive”.

For COc1ccc(/C=N/NC(=O)c2ccncc2)cc1OC, which Potency is on record?
Its Potency is “inactive”.

How did the Potency turn out when Cc1cccc(C)c1NC(=O)c1ccccc1C(=O)O was run?
The Potency was “inactive”.

Which Potency does the source give for C[N+]1(C)CCC(=C(c2ccccc2)c2ccccc2)CC1 here?
The Potency was “inactive”.

With O=C(Nc1ncc([N+](=O)[O-])s1)c1cccs1 as the compound, how does the Potency read?
Its Potency is “inactive”.

Which Potency does the source give for CCOc1ccccc1OCCN[C@H](C)Cc1ccc(OC)c(S(N)(=O)=O)c1 here?
Its Potency is “inactive”.

For Cc1ccc(O)c([C@H](CCN(C(C)C)C(C)C)c2ccccc2)c1, which Potency is on record?
Its Potency is 3.79 µM (active).

How did the Potency turn out when CC(=O)Nc1ccc(S(=O)(=O)Nc2ccc([N+](=O)[O-])cc2)cc1 was run?
Its Potency is “inactive”.

CC(C)(C)NC[C@H](O)COc1cccc2c1CCCC2=O was tested. Which Potency did it give?
Its Potency is “inactive”.

Which Potency does the source give for NS(=O)(=O)Cc1noc2ccccc12 here?
Its Potency is “inactive”.

With c1ccc(CC2=NCCN2)cc1 as the compound, how does the Potency read?
The Potency was “inactive”.

For Oc1c(Cl)cc(Cl)c(Cl)c1Cc1c(O)c(Cl)cc(Cl)c1Cl, which Potency is on record?
Its Potency is 7.57 µM (active).

With CCOc1ccccc1C(N)=O as the compound, how does the Potency read?
Its Potency is “inactive”.

With CNCCCCOc1ccccc1Cc1ccccc1 as the compound, how does the Potency read?
The Potency was 4.26 µM (active).

Which Potency does the source give for C#C[C@]1(OC(C)=O)CC[C@H]2[C@@H]3CCC4=C/C(=N/O)CC[C@@H]4[C@H]3CC[C@@]21CC here?
Its Potency is “inactive”.

How did the Potency turn out when O=C(O)C1(C(=O)O)CCC1.[NH2-].[NH2-].[Pt+2] was run?
The Potency was “inactive”.

C=CCN1CCc2nc(N)sc2CC1 was tested. Which Potency did it give?
The Potency was “inactive”.

NC(=O)n1c(O)c(C(=O)c2cccs2)c2cc(Cl)ccc21 was tested. Which Potency did it give?
The Potency was “inactive”.

Which Potency does the source give for CCc1ccc(C(=O)C(C)CN2CCCCC2)cc1 (stereo not given) here?
The Potency was “inactive”.

For CCOC(=O)Nc1ccc2c(c1)N(C(=O)CCN1CCOCC1)c1ccccc1S2, which Potency is on record?
The Potency was “inactive”.

For CCCCCCCCNC(C)C(O)c1ccc(SC(C)C)cc1 (stereo not given), which Potency is on record?
Its Potency is 1.69 µM (active).

CC1(COc2ccc(CC3SC(=O)NC3=O)cc2)CCCCC1 (stereo not given) was tested. Which Potency did it give?
The Potency was “inactive”.

O=C(CCN1CCN2CCCC2C1)N1c2ccccc2Sc2ccc(Cl)cc21 (stereo not given) was tested. Which Potency did it give?
The Potency was “inactive”.

With Nc1nc(-c2ccccc2)c(Br)c(=O)[nH]1 as the compound, how does the Potency read?
Its Potency is “inactive”.

COc1ccc(CCN(C)CCCN2CCc3cc(OC)c(OC)cc3CC2=O)cc1OC was tested. Which Potency did it give?
The Potency was “inactive”.
